The values that follow come from PubChem BioAssay (Tox21).

The nature of assay [1]: Nuclear factor erythroid 2-related factor 2/antioxidant responsive element (Nrf2/ARE) small molecule agonists: qHTS cell viability counter screen in human keratinocytes (AID 1919968; active = well fitted curve in the direction sought with a large enough effect in the repeat runs; an effect the other way counts as inactive or inconclusive; note: nearly all actives have a fitted effect of over 55% in size). A digest of the protocol:
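In human HaCaT keratinocytes stably expressing an ARE-driven luciferase, compound exposure lasted 23 h at 37 C under 5% CO2. Viable cells are quantified with a protease-based fluorogenic reagent (CellTiter-Fluor) read 1 h after addition.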

Assay [2] is described as follows: Nuclear factor erythroid 2-related factor 2/antioxidant responsive element (Nrf2/ARE) small molecule agonists: luciferase reporter gene qHTS assay in human keratinocytes (AID 1919969). Note: nearly all actives have a fitted effect of over 35% in size. Note: potency is the fitted concentration of half-maximal effect. For orientation: A reporter such as luciferase makes a cellular process visible.
Assay [3] has as its target Gonadotropin-releasing hormone receptor (Homo sapiens) (UniProt P30968). The assay can be described thus: Human gonadotropin-releasing hormone receptor (GnRHR) small molecule agonists, calcium flux assay in GnRHR-HEK293 cells (AID 1920063). Note: nearly all actives have a fitted effect of over 35% in size. A digest of the protocol: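 Intracellular calcium rise is the read-out: engineered human GnRHR HEK293 cells, dye-loaded, are exposed to DMSO-dissolved compounds and fluorescence at Ex/Em 480/540 is tracked for 3 min.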
(Calcium assays in cells follow changes in intracellular calcium, usually with a dye or a luminescent sensor.)

Assay [4] has as its target KiSS-1 receptor (Homo sapiens) (UniProt Q969F8). The assay can be described thus: Human kisspeptin (KISS1R) small molecule agonists, calcium flux assay in KISS1R-HEK293 cells (AID 1920064; active = well fitted curve in the direction sought with a large enough effect in the repeat runs; an effect the other way counts as inactive or inconclusive). Put shortly:
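Concentration-response testing used 15 concentrations in triplicate on human KISS1R-expressing HEK293 cells. Calcium-dependent fluorescence (Ex/Em 480/540) was followed kinetically for 3 min after compound transfer.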

A short description of assay [5]: G protein-coupled receptor (GPCR) small molecule agonists, calcium flux assay: HEK293 wild type cell line counter screen (AID 1920065). Put shortly:
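Fluorescence intensity signals activation. After overnight (18 h) culture and a 1 h calcium dye load at 37 C, compounds are added by pin tool and the plate read at 480/540 nm for 3 min in 1 s steps.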

The nature of assay [6]: p53 small molecule agonists, cell-based qHTS assay with human liver microsomes (AID 1963577).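 Note: p53 response element beta-lactamase reporter cells with liver microsomes plus NADPH.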 Put shortly:
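Steps: plate p53RE-bla cells, incubate 5 h at 37 C; add compound in DMSO; add microsomes (0.5 mg/mL final) and NADPH (0.5 mg/mL final); incubate 16 h at 37 C; add LiveBLAzer, 2 h RT; read fluorescence.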
A general note: Quantitative high-throughput screening tests each substance at several concentrations.

The nature of assay [7]: p53 small molecule agonists, cell-based qHTS assay with rat liver microsomes (AID 1963578). Put shortly:
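Metabolic activation is supplied by rat liver microsomes with NADPH (each 0.5 mg/mL final). p53RE-bla cells incubate with compound 16 h at 37 C; reporter activity is measured by LiveBLAzer fluorescence.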

A short description of assay [8]: p53 small molecule agonists, cell-based qHTS assay with rat liver microsomes: qHTS cell viability counter screen (AID 1963580). Note: nearly all actives have a fitted effect of over 45% in size. Put shortly: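 Cytotoxicity counter screen: intracellular ATP measured by CellTiter-Glo luminescence in the same wells as the beta-lactamase reporter read, on HCT-116 p53RE-bla cells exposed 16 h at 37 C to compounds with rat liver microsomes and NADPH, each 0.5 mg/mL final.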

Assay [9] is described as follows: p53 small molecule agonists, cell-based qHTS assay: qHTS cell viability counter screen (AID 1963581). Note: nearly all actives have a fitted effect of over 45% in size. A digest of the protocol:
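Luminescence from CellTiter-Glo, reflecting ATP content, serves as the cytotoxicity measure; it is taken after the 2 h reporter substrate step in HCT-116 p53RE-bla cells dosed for 16 h at 37 C.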

The nature of assay [10]: p53 small molecule agonists, cell-based qHTS assay (AID 1963582; active = well fitted activation curve with a large enough effect in the signal ratio in the repeat runs, not every such curve was filed as active; the % refers to the signal ratio). Put shortly:
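After plating, p53RE-bla cells sat 5 h in the incubator; compounds or DMSO vehicle were pinned in; a 16 h incubation at 37 C followed; FRET substrate was added and, 2 h later at RT, fluorescence was measured.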

Assay [11] concerns the target 5-hydroxytryptamine receptor 2A (Homo sapiens) (UniProt P28223). The assay can be described thus: 5-hydroxytryptamine receptor 2A (HTR2A) small molecule antagonists, cell-based qHTS assay (AID 1963586). Note: nearly all actives have a fitted effect of over 45% in size. A digest of the protocol: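 CHO cells stably expressing human HTR2A were plated for 18 h at 37 C, then loaded with calcium dye for 1 h. Compounds were preincubated 5 min at room temperature before DOI (4 nM solution) was added. Kinetic fluorescence was read for 3 min.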

For assay [12] the target is unchanged. Description: 5-hydroxytryptamine receptor 2A (HTR2A) small molecule agonists, cell-based qHTS assay (AID 1963587). Note: nearly all actives have a fitted effect of over 30% in size. A digest of the protocol: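 CHO cells stably expressing human HTR2A, plated 18 h, loaded with calcium dye 1 h at 37 C. Agonist mode: compounds added and intracellular calcium fluorescence recorded kinetically for 2 min at 1 sec intervals.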
The target in assay [13] is Muscarinic acetylcholine receptor M1 (Homo sapiens) (UniProt P11229). Description: Cholinergic receptor muscarinic 1 (CHRM1) small molecule antagonists, cell-based qHTS assay (AID 1963588). Note: nearly all actives have a fitted effect of over 40% in size. A digest of the protocol:
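Compounds were tested at 15 concentrations in three independent runs. Dye-loaded CHRM1-CHO cells were exposed 5 min at room temperature before stimulation by acetylcholine added at 50nM. Intracellular calcium was read kinetically on FDSS for 3 min.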

For assay [14] the target is unchanged. Description: Cholinergic receptor muscarinic 1 (CHRM1) small molecule agonists, cell-based qHTS assay (AID 1963589). Note: nearly all actives have a fitted effect of over 35% in size. Put shortly:
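Fluorescent calcium dye reports M1 activation in stably transfected CHO cells. Compounds, 15 concentrations, added after 1 h dye loading at 37 C; kinetic reading at 1 sec intervals.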

Assay [15] is described as follows: cAMP Responsive Elements (CRE) small molecule agonists, cell-based qHTS assay (AID 1963590). Put shortly: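 Compound exposure lasted 3 h at 37 C/5% CO2 in CRE-bla HEK 293T cells grown in assay medium with 10% dialyzed FBS and 25 mM HEPES. Reporter signal came from LiveBLAzer B/G FRET substrate, 2 h, room temperature.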
For assay [16], the target named is Beta-2 adrenergic receptor (Homo sapiens) (UniProt P07550). Description: Adrenergic beta2 receptor (ADRB2) small molecule antagonists, cell-based qHTS assay (AID 1963592). Note: series mostly up to about 92 µM; nearly all actives have a fitted effect of over 50% in size. Put shortly:
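Assay format: CHO-ADRB2 cells, 18-20hr seeding at 37C/5% CO2, then compound plus 1nM isoproterenol agonist mix for 0.5hr RT. Homogeneous time-resolved fluorescence cAMP detection after 1hr, expressed as 665/615 nm ratio.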

Assay [17] deals with D(2) dopamine receptor (Homo sapiens) (UniProt P14416). The assay can be described thus: Dopamine D2 receptor (DRD2) small molecule agonists, cell-based qHTS assay (AID 1963594). Note: nearly all actives have a fitted effect of over 35% in size. A digest of the protocol:
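HEK293 cells stably expressing human DRD2, pre-treated with PDE inhibitor Ro20-1724 (0.1 mM final) and compound 10 min at room temperature, then stimulated with NKH477 (200nM […]) for 30 min. cAMP read by HTRF (665/620 nm).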

The target is the same in assay [18]. Description: Dopamine D2 receptor (DRD2) small molecule antagonists, cell-based qHTS assay (AID 1963595; active = well fitted inhibition curve with a large enough effect in the signal ratio in the repeat runs, with a control signal flat; the % refers to the signal ratio). Put shortly: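 Human DRD2 antagonist qHTS measuring cAMP by HTRF. The cells are exposed to compound for 10 min, then to NKH477 (200 nM) and quinpirole (12 nM) for 30 min at RT, with Ro20-1724 (0.1 mM) present throughout.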
Assay [19] can be described thus: cAMP Responsive Elements (CRE) small molecule antagonists, cell-based qHTS assay (AID 1963591; active = well fitted inhibition curve with a large enough effect in the signal ratio in the repeat runs, not every such curve was filed as active; the % refers to the signal ratio). A digest of the protocol: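 Stimulation used NKH477 at a final 0.25 uM for 3 h in compound-treated CRE-bla HEK293T cells, seeded 18 h beforehand. Reporter activity was measured with LiveBLAzer B/G FRET substrate after 2 h at room temperature.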

Unmarked numbers belong to inactive results. Results filed as inconclusive are left out. Calls of active or inactive are those of the source. Unless noted, calls come from the whole dose curve.

Sequence of Beta-2 adrenergic receptor (Homo sapiens) (P07550 whole entry, looked up): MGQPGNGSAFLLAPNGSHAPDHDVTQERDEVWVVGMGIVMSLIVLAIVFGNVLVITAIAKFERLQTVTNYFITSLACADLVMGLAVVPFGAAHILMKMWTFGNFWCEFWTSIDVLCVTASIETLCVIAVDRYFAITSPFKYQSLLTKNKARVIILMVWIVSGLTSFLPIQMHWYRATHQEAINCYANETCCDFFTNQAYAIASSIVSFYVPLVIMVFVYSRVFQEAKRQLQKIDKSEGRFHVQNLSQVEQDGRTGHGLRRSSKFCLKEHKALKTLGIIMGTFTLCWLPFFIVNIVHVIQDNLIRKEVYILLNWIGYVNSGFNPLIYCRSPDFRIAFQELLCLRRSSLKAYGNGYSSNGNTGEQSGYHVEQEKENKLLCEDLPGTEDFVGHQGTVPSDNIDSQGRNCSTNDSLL
Sequence of D(2) dopamine receptor (Homo sapiens) (P14416 whole entry, looked up): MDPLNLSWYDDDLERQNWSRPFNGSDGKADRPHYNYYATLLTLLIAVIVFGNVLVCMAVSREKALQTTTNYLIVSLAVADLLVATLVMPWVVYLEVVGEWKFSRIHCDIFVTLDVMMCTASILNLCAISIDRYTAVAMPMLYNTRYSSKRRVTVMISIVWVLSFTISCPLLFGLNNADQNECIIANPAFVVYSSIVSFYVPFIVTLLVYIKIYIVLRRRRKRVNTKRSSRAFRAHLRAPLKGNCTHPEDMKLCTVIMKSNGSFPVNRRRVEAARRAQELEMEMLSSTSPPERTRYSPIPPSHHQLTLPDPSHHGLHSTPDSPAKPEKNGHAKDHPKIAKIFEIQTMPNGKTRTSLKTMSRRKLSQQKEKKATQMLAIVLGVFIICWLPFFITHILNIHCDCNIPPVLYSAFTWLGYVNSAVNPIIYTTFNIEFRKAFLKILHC
Sequence of Muscarinic acetylcholine receptor M1 (Homo sapiens) (P11229 whole entry, looked up): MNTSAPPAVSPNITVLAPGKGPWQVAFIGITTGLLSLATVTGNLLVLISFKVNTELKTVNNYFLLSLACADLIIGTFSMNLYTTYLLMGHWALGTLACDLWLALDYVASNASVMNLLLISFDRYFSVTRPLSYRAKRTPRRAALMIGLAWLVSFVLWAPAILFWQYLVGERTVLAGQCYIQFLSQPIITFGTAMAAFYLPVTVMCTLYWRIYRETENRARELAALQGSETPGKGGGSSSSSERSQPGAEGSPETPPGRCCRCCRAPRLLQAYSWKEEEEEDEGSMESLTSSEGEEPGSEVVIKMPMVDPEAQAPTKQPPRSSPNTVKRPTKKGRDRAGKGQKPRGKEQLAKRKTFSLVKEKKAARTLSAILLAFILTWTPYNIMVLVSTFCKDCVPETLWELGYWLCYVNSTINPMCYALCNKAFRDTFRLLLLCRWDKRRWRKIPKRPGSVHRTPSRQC
Sequence of KiSS-1 receptor (Homo sapiens) (Q969F8 whole entry, looked up): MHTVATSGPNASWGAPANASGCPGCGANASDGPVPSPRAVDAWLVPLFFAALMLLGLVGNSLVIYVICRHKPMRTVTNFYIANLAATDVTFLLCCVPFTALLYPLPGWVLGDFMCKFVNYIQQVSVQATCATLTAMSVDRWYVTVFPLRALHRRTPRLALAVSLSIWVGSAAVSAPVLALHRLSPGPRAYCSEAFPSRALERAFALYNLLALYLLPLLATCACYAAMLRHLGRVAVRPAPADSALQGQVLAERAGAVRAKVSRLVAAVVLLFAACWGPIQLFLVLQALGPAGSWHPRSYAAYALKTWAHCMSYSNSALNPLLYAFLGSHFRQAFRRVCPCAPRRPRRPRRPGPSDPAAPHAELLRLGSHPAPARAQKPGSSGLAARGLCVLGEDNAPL
Sequence of Gonadotropin-releasing hormone receptor (Homo sapiens) (P30968 whole entry, looked up): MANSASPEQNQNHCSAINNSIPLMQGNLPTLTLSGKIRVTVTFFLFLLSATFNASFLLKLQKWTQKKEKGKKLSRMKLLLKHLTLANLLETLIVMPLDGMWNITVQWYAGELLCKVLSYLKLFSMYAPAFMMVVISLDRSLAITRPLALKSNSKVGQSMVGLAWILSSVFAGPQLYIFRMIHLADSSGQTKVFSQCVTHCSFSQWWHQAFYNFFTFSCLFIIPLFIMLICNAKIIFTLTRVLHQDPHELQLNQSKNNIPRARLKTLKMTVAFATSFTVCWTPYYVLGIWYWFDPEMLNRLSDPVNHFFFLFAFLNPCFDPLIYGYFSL
Sequence of 5-hydroxytryptamine receptor 2A (Homo sapiens) (P28223 whole entry, looked up): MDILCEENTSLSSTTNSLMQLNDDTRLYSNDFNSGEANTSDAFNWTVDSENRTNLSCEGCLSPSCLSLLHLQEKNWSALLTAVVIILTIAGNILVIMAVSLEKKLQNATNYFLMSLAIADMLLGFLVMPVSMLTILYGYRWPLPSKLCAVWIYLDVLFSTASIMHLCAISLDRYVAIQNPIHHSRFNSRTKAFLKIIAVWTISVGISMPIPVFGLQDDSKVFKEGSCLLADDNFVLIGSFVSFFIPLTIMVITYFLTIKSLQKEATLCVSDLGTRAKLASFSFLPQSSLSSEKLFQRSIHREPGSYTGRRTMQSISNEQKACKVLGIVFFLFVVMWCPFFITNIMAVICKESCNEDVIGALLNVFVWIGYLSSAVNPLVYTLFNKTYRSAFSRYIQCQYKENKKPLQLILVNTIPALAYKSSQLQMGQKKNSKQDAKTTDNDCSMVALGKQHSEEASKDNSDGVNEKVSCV

As for `N[C@H]1C(O)O[C@H](CO)[C@H](O)[C@@H]1O` (some centres not stated), the Potency entry in assay [1], in [2], in [3], in assay [6], in [7] and in assay [8] was “inactive” each time. The Potency entry in assay [9], in assay [10], in assay [11], in assay [12], in assay [13] and in assay [14] was “inactive” throughout. Moreover, the Potency entry in assay [15], in [16], in assay [17] and in assay [18] was “inactive” in each case. The result in assay [4] and in [5] was inactive.
Turning to `ClCCl`, the Potency result in assay [1], in assay [2], in assay [3], in assay [6], in [7] and in assay [8] was “inactive” throughout. Moreover, the Potency entry in assay [9], in assay [10], in [11], in [12], in [14] and in assay [15] was “inactive” in each case. Also, the Potency entry in assay [19], in assay [16], in [17] and in assay [18] was “inactive” throughout. The result in assay [4] and in [5] was inactive.
With `C[C@H](CN1CCCC1)C(=O)c1ccc(C(F)(F)F)cc1`, the Potency result in [1], in [2], in [3], in [6], in [7] and in assay [8] was “inactive” each time. For the same molecule, the Potency entry in [9], in assay [10], in assay [11], in assay [12], in [14] and in assay [15] was “inactive” each time. Besides, the Potency entry in assay [16], in assay [17] and in [18] was “inactive” in each case. For the same molecule, the outcome in assay [4] and in assay [5] was inactive.
`Oc1cccc2[nH]ccc12`: the Potency entry in [1], in assay [2], in assay [3], in [6], in [7] and in [8] was “inactive” in each case. Besides, the Potency result in [9], in assay [10], in [11], in [12], in [13] and in [14] was “inactive” in each case. Besides, the Potency result in assay [15], in assay [19] and in assay [18] was “inactive” throughout. The result in [4] and in [5] was inactive.
Consider `COCC(=O)Nc1c(I)c(C(=O)NCC(O)CO)c(I)c(C(=O)N(C)CC(O)CO)c1I` (configuration not stated), for which the Potency entry in [1], in assay [2], in [3], in assay [6], in [7] and in [8] was “inactive” throughout. In addition, the Potency entry in [9], in assay [10], in [11], in [12], in assay [13] and in assay [15] was “inactive” each time. The Potency result in assay [19], in [16], in assay [17] and in assay [18] was “inactive” in each case. In addition, the outcome in [4] and in assay [5] was inactive.
`N#CCc1ccc(Cl)cc1Cl`: the Potency entry in assay [1], in [2], in assay [3], in assay [6], in assay [7] and in assay [8] was “inactive” throughout. The Potency entry in [9], in assay [10], in [11], in assay [12], in assay [13] and in assay [14] was “inactive” in each case. In addition, the Potency result in [15], in assay [19], in assay [16] and in assay [18] was “inactive” in each case. In addition, the outcome in assay [4] and in [5] was inactive.
On to `COc1cccc(O)c1O`, for which the Potency result in [1], in assay [3], in assay [6], in [7], in assay [8] and in assay [9] was “inactive” in each case. The Potency entry in [10], in assay [11], in assay [12], in [13], in [14] and in assay [15] was “inactive” each time. The Potency result in assay [16] was “inactive”. The Potency in assay [2] was 28.4 µM (active). Moreover, the outcome in assay [4] and in assay [5] was inactive.
